Screens (PubChem BioAssay)
Rows were chosen to be rich in hits. Some 7.5% of all compounds tested hit in one or more screens of this group.
ELG1 genotox: qHTS screen for small molecules that induce genotoxicity in human embryonic kidney (HEK293T) cells expressing luciferase-tagged ELG1; Potency, µM (doses to about 46 µM), for inactives: at the highest dose activity change, positive = activation, actives largely listed as activators; AID 504466, 2011; HEK293T ELG1-luciferase reporter, luminescence, 16 h; hit rate 1.3% among 330,000; further: % of control where 0% means no effect; nearly all actives have a fitted effect of over 60% in size
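Genotoxic stress is detected as increased luminescence from luciferase-tagged ELG1 in HEK293T cells, measured with ONE-Glo after a 16 hr treatment at 37 °C.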
Rab9 prom act: qHTS Assay for Rab9 Promoter Activators | hit rate 2.8% among 320,000 | Potency, µM (series often up to 9.22 µM), without a hit: at the highest dose activation, negative = inhibition, hits mostly activators | Huh7 Rab9 promoter-luciferase reporter, luminescence, 24 h; further: % of control where 0% means no effect; nearly all actives have a fitted effect of over 60% in size
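Steps: seed 1500 Huh7 Rab9-luc cells per well, rest 2 h at 37 °C; add compound in DMSO; incubate 24 h; add luciferase reagent, 10 min ambient; read luminescence.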
KinaseGlo FLuc: Counterscreen for Luciferase (Kinase-Glo TM) Inhibition; hit rate 0.28% among 200,000; Luciferin 4-monooxygenase (Photuris pensylvanica), Q27757; AID 1379, 2008; Potency, µM (top dose mostly 38.3 µM), for the others: at the top dose activity change, negative = inhibition, actives largely listed as inhibitors; Kinase-Glo luciferase, ATP luminescence, 8 min; further: on the % scale 0 is the no-effect control and ±100 the full control effect; nearly all actives have a fitted effect of over 60% in size
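Substrate mix (final 50 mM imidazole pH 7.2, 50 mM KCl, 7 mM MgCl2, 10 uM ATP, 0.01% Tween 20, 0.05% BSA) plus pin-tool compound, then Kinase-Glo detection mix; 8 min ambient, luminescence read.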
SMN2 splice up: qHTS Assay for Enhancers of SMN2 Splice Variant Expression. Potency, µM (series often up to 46.1 µM), without a hit: at the top dose activity change, positive = activation, hits mostly activators. AID 1458, 2008. HEK293 SMN2-luciferase splicing reporter, luminescence, 30-36 h. hit rate 2.8% among 210,000; further: % of control where 0% means no effect; nearly all actives have a fitted effect of over 55% in size
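qHTS luciferase splicing reporter: luminescence rises when SMN2 exon 7 is included in transfected HEK293 cells. Compound exposure lasted 30-36 h at 37C, with 4.5 mM final sodium butyrate as control, followed by a ONE-Glo read.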
FLuc counter: qHTS profiling assay for firefly luciferase inhibitor/activator using purifed enzyme and Km concentrations of substrates (counterscreen for miR-21 project) | hit rate 6.9% among 360,000 | Luciferin 4-monooxygenase (Photinus pyralis), P08659 | Potency, µM (highest dose often 57.5 µM), inactives show top-dose activity change, negative = inhibition, most hits filed as inhibitors | purified FLuc, Km substrates, luminescence inhibition;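 further: plate controls were vehicle for no effect and reference inhibitor for full effect; nearly all actives have a fitted effect of over 55% in size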
Target sequence (P08659 whole entry, looked up): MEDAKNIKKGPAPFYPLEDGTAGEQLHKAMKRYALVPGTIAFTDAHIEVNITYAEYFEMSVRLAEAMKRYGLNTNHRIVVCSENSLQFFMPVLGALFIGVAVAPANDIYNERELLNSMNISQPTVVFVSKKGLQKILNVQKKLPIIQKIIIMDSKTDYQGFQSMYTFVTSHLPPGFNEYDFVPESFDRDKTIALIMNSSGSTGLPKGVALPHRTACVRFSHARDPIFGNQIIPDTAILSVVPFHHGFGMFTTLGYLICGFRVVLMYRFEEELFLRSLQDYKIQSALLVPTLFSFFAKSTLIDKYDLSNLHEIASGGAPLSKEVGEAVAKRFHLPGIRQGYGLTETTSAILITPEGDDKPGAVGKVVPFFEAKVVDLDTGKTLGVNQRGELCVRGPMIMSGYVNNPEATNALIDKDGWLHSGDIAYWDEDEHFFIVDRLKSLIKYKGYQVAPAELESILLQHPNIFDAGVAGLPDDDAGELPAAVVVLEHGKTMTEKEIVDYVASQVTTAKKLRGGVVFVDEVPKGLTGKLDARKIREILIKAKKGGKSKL
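Purified P. pyralis luciferase, 10 nM final, with Km-level 10 uM D-luciferin and 10 uM ATP in 50 mM Tris acetate pH 7.5, 10 mM Mg acetate, 0.01% Tween-20, 0.05% BSA; 6-point qHTS titration about 60 µM downward; luminescence read.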
NPC1 prom act: qHTS Assay for NPC1 Promoter Activators; Huh7 NPC1 promoter luciferase reporter, 24 h; hit rate 2.4% among 320,000; Potency, µM (series often up to 9.22 µM), without a hit: top-dose activation, most hits filed as activators; further: % of control where 0% means no effect; nearly all actives have a fitted effect of over 60% in size
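Huh7 reporter cells (NPC1 promoter driving luciferase) are dosed with compound for 24 h at 37 °C, 5% CO2; luciferase detection reagent is then added and luminescence measured after 10 min at ambient temperature.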
An asterisk follows results filed as active; ? = inconclusive; · = not tested or not shown; ! = a repeat was not active; [ ] = another dose, or the depositor's remark. The call rests on the fitted dose curve; in most records, active means well fitted curve in the direction sought with a large enough effect; inconclusive means small, poorly fitted or top-dose-only effect, or another doubt; inactive means no such curve, though single readings can be large; an effect the other way counts as inactive or inconclusive. Potency means the concentration at half of the fitted maximal effect.

SMILES | ELG1 genotox | Rab9 prom act | KinaseGlo FLuc | SMN2 splice up | FLuc counter | NPC1 prom act
COc1ccc(NC(=O)CN2C(=O)CC(c3ccc(C)c(C)c3)=Nc3ccccc32)cc1OC | · | · | · | · | 13µM* | ·
Cc1ccc(C(=O)c2coc3ccc(OCC(=O)O)cc23)cc1 | 3% | 3% | 0% | ? | 21µM* | -2%
C=CCOc1cccc(CNc2cccc(C(=O)O)c2)c1 | 16% | ? | · | · | 9.5µM* | ?
CC(=O)c1cccc(NC(=O)C(=O)c2cn(CC(=O)N3CCCCC3)c3ccccc23)c1 | -4% | 20% | 2% | -8% | 8.5µM* | 7%
O=C(CN1C(=O)C2CC=CCC2C1=O)Nc1ccc(S(=O)(=O)Nc2nccs2)cc1 (configuration not stated) | -2% | 2% | · | · | -2% | 1%
COc1ccc2oc(=N)c(C(=O)Nc3ccccc3Cl)cc2c1 | ? | 2.5µM* | · | · | 0.54µM* | 3.5µM*
O=C(NCc1ccccn1)c1ccc(-c2ccccc2)cc1 | ? | ? | -4% | · | 12µM* | ?
COc1ccc(CNc2ccc(Br)cc2)cc1 | ? | ? | 1% | -1% | 24µM* | ?
COC(=O)c1sccc1NC(=O)c1cc2c(s1)CCCC2 | 4% | ? | -11% | 8% | 8.5µM* | 26%
O=C(OCC(=O)N1CCC(Cc2ccccc2)CC1)c1ccccc1F | 3% | 2% | · | · | 4.3µM* | 1%
Cc1cccc(C=Nc2ccc3c(c2)oc2ccccc23)c1O | 16% | 4µM* | -2% | 10µM* | ? | 26%
CCCCN(C(=O)C1CCCC1)c1c(N)n(CC(C)C)c(=O)[nH]c1=O | 3% | -2% | · | · | 3% | 0%
CCOc1cc(Br)c(COc2ccc(C)nc2[N+](=O)[O-])cc1OCC | -19% | -2% | · | · | 3% | 2%
CCCNC1=CC(=O)CC(C)(C)C1 | 0% | -6% | -4% | -1% | 1% | -8%
Cc1cc(C)n(-c2nc(Nc3ccccc3)nc(-n3nc(C)cc3C)n2)n1 | -4% | 3% | 1% | -18% | 5% | 2%
CC(C(=O)Nc1ccccc1F)N1CCN(S(=O)(=O)c2ccc(C(F)(F)F)cc2)CC1 (configuration not stated) | -5% | -7% | · | · | 0% | -2%
Cc1nn(-c2ccccc2)c2sc(C(=O)OC3CCOC3=O)cc12 (configuration not stated) | 2% | -1% | 4% | 9% | 15µM* | 3%
O=C(CNC(=O)c1ccccc1F)OCc1nc2ccccc2s1 | 14% | 4% | -4% | 15% | 17µM* | -2%
COc1ccc(N2CCN(C(=O)COc3ccccc3C#N)CC2)cc1 | · | · | · | -15% | 0% | ·
Cc1cccc(OCC(=O)Nc2ccc(-c3nc4ccccc4o3)cc2)c1C | · | · | · | ? | 1% | ·
O=C1/C(=C/c2cccs2)CCC/C1=C\c1cccs1 | ? | 3.5µM* | · | · | 1.9µM* | 1.3µM*
C(=N\N=C\c1cccs1)/c1cccs1 | 6% | 2µM* | -17% | ? | 2.1µM* | ?
O=C(Nc1ccc(N2CCCCC2)cc1)c1ccc2ccccc2n1 | ? | 2.8µM* | -5% | 53% | 4.8µM* | ?
O=C(N/N=C/c1ccoc1)c1cc(Br)ccc1O | 10% | 3% | · | · | 3µM* | 0%
Cc1cc(C)n2c(nc3ccccc32)c1C(=O)NCc1ccccc1 | -1% | 7% | 0% | -2% | -9% | 1%
SMILES | ELG1 genotox | Rab9 prom act | KinaseGlo FLuc | SMN2 splice up | FLuc counter | NPC1 prom act
COc1ccc(-c2oc(=O)c3cc(OC)c(OC)cc3c2C#C[C@]2(O)CC[C@H]3[C@@H]4CCc5cc(OC)ccc5[C@H]4CC[C@@]32C)cc1 | 3% | · | · | · | · | ·
COc1ccc(CNC(=O)COC(=O)c2cc3ccccc3o2)cc1 | 1% | 0% | · | · | 4% | 0%
COc1ccc2oc(=O)c(C(=O)Nc3ccccc3-c3ccccc3)cc2c1 | -6% | 0% | 4% | -1% | 5% | 0%
C/C(=N\Nc1cc(Cl)nc(C)n1)c1ccccc1 | 9% | ? | -3% | 31% | 9.5µM* | ?
O=C(CN1C(=O)NC2(CCOc3ccccc32)C1=O)c1ccc(Cl)s1 (configuration not stated) | -1% | -7% | · | · | · | 0%
CCCCCCN(CCCCCC)C(=O)Cc1c(-c2ccc(Cl)cc2)[nH]c2ccc(Cl)cc12 | · | · | 0% | -33% | · | ·
CC(C)(C)CC(=O)O/N=C(\N)c1ccccn1 | 2.6µM* | 0.63µM* | -16% | 7.1µM* | 4.8µM* | 0.56µM*
COc1c(O)ccc(/C=N/NC(=O)c2ccc3c(c2)OCCO3)c1[N+](=O)[O-] | ? | ? | · | · | 2.7µM* | ?
CCOc1ccc(S(=O)(=O)NCc2ccc(OC)cc2)c2cccnc12 | 1% | -7% | -1% | -2% | -5% | -2%
CC1CCCC(C)N1CCCNC(=O)c1ccc2nc(N3CCOCC3)sc2c1 (configuration not stated) | 10% | -1% | · | · | 6% | 0%
O=C(OC1CCOC1=O)c1cc(-c2ccccc2)nc2ccccc12 (configuration not stated) | -3% | -4% | 17% | 6% | ? | -3%
CC(C)SCCCCOc1ccc2ccccc2c1 | 3% | ? | -6% | 22% | 17µM* | ?
c1coc(CNc2nc(-c3cccs3)cs2)c1 | 6% | ? | 3% | ? | 24µM* | ?
Cc1nc(-c2ccc(NC(=O)c3ccccc3Br)cc2)cs1 | ? | 2.8µM* | -2% | 16µM* | 6µM* | ?
Cc1cc(C)nc(NC(=O)COc2ccc(Cl)cc2)c1 | · | · | 0%[7.66 µM] | -5%[9.22 µM] | · | ·
O=C1NC(=Nc2cccc(O)c2)S/C1=C\c1cccc([N+](=O)[O-])c1 | 13% | -2% | · | · | -18% | -1%
c1ccc(-c2nnc3sc(-c4ccncc4)nn23)cc1 | -7% | -6% | 0% | 4.5µM* | -3% | -1%
COc1ccc(-c2nnc(SC(C)C(=O)NNC(=O)c3ccc(C)cc3)o2)cc1 (configuration not stated) | 2% | 14% | 0% | -27% | -19% | 3%
COc1cc(OC)c(C2C(C#N)=C(C)NC(C)=C2C#N)c(C(=O)O)c1 | 1% | 0% | · | · | 3% | 1%
